Data reported in PubChem BioAssay (NCATS).
Values joined by “and” are separate entries in the source; they are usually repeats but may differ in a detail not shown here. Equal values may be shown once. Records with an inconclusive call do not appear. Unmarked numbers belong to inactive results. Active and inactive are the calls of the source. The call rests on the fitted dose curve; in most records, active means well fitted inhibition curve with a large enough effect; inconclusive means small, poorly fitted or top-dose-only effect; inactive means flat fitted curve, though single readings scatter.

system: CRL-7250; test: Cytotoxic Profiling of Annotated Libraries Using Quantitative High-Throughput Screening (AID 1296008); conditions: Five cell lines viability, CellTiter-Glo ATP luminescence, 48-72 h; max response: active compounds read low; further: nearly all actives have a fitted effect of over 60% in size
Summary of the method: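 Compounds were pin-transferred onto cells and incubated 48 or 72 hr at 37 degree Celsius, 95% humidity. CellTiter-Glo was added, plates sat 10 min at room temperature, then ATP-coupled luminescence was imaged as the viability read-out.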
On the % scale 0 is the no-effect control and ±100 the full control effect; potency means the concentration at half of the fitted maximal effect.

Row | Compound | max response [%] | Potency | outcome
1 | CC1CC(C(O)C(C)(C)O)OC2CC3(C)C4(C)CCC5C(C)(C)C(=O)CCC5(C)C4CCC3(O)C12O (stereo not given) | 3.36 | – | –
2 | CC(C)[C@@H](CS(=O)(=O)C(C)C)N1C(=O)[C@@](C)(CC(=O)O)C[C@H](c2cccc(Cl)c2)[C@H]1c1ccc(Cl)cc1 | – | 5.8 µM (active) and 1.86 µM (active) | –
3 | C[C@@H]1O[C@@H](O[C@H]2[C@H](O)[C@@H](C(=O)O)O[C@@H](O[C@H]3CC[C@@]4(C)C(CC[C@]5(C)C4CC=C4C6CC(C)(C)CC[C@]6(C(=O)O)CC[C@]45C)C3(C)C)[C@@H]2O[C@@H]2OC[C@@H](O)[C@H](O)[C@H]2O)[C@H](O)[C@H](O)[C@H]1O (stereo not given in full) | 3.95 | – | –
4 | CCOc1cc(C(=O)N2CCC(N3CCN(C)CC3)CC2)ccc1Nc1ncc2c(n1)N(C1CCCC1)c1ccccc1C(=O)N2C | – | 10.3 µM (active) | –
5 | O=S(=O)(c1ccccc1)c1cnc2c(N3CCNCC3)cccc2c1 | 1.33 | – | –
6 | CC1(C)CCCC2(C)C=C(C(=O)O)C(O)CC12 (stereo not given) | – | – | inactive
7 | O=C(NCc1cccc(O)c1)c1cc2cc(F)ccc2[nH]1 | 3.57 | – | –
8 | COc1ccc(-c2ccc(-c3cn(C(=O)N4CCCCC4c4ccccc4)nn3)cc2)cc1 (stereo not given) | – | – | inactive
9 | CC1(C(=O)O)CCCC2(C)C3CCC4CC3(CCC12)CC4=O (stereo not given) | -1.87 | – | –
10 | CC(C)(C)NCCCNC(=O)c1cccc(Br)c1 | – | – | inactive
11 | COc1ccc2c(OC)c3ccoc3nc2c1OC | -6.93 | – | –
12 | CC1(C)C2CC=C(COC3OC(COC4OCC(O)(CO)C4O)C(O)C(O)C3O)C1C2 (stereo not given) | – | – | inactive
13 | CC(C)c1c2cc(-c3ccnc(NC4CCC(NC5CCOCC5)CC4)n3)ccc2nn1C (stereo not given) | – | 0.58 µM (active) | –
14 | C[C@@H]1CC[C@]2(C(=O)O[C@@H]3O[C@H](CO)[C@@H](O)[C@H](O)[C@H]3O)CC[C@]3(C)C(=CCC4[C@@]5(C)C[C@@H](O)[C@H](O)[C@@](C)(C(=O)O[C@H]6[C@H](O)C[C@@]7(C)C(CC[C@]8(C)C7CC=C7[C@H]9[C@](C(=O)O[C@@H]%10O[C@H](CO)[C@@H](O)[C@H](O)[C@H]%10O)(CC[C@@H](C)[C@@]9(C)O)CC[C@]78C)[C@@]6(CO)C(=O)O)C5CC[C@]43C)[C@@H]2[C@]1(C)O (stereo not given in full) | – | – | inactive
15 | OC[C@@]1(O)CO[C@@H](OC[C@H]2O[C@@H](Oc3c[nH]c4ccccc34)[C@H](O)[C@@H](O)[C@@H]2O)[C@@H]1O | -23.1 | – | –
16 | CC/C=C/CC1=C(CCCCC(CCC(=O)O)OC(C)=O)CCC1=O (stereo not given) | -18.8 | – | –
17 | COc1cc(OC)cc(C(=O)Nc2ccc(Cl)c(-c3nc4ccc(N(C)C)cc4[nH]3)c2)c1 | – | – | inactive
18 | FC(F)(F)c1ccc(Nc2nc(-c3c(C(F)(F)F)nc4ccccn34)cs2)cc1 | – | 5.8 µM (active) | –
19 | Cn1c2ccc(F)cc2c2c(C(=O)N3CCCC3)cn(-c3ccccc3)c(=O)c21 | – | – | inactive
20 | CC(C)(O[C@@H]1O[C@H](CO)[C@@H](O)[C@H](O)[C@H]1O)C(OC(=O)/C=C\c1ccc(O)cc1)C(=O)OCc1ccc(O[C@@H]2O[C@H](CO)[C@@H](O)[C@H](O)[C@H]2O)cc1 (stereo not given in full) | -12.2 | – | –

Row | Compound | max response [%] | Potency | outcome
21 | O=C(NCc1ccccn1)Nc1nnc(-c2ccco2)o1 | 0.451 | – | –
22 | CCOc1cc(N2CCC(O)CC2)ccc1Nc1ncc2c(n1)N(C1CCCC1)CCC(=O)N2C | – | 6.51 µM (active) | –
23 | Cc1ccc(C(=O)N(CCCN)C(c2oc3cc(Cl)ccc3c(=O)c2Cc2ccccc2)C(C)C)cc1 (stereo not given) | -42.6 | – | –
24 | C=C[C@@]12COC(=O)C(=C)C1[C@@H](O)[C@H](C(=C)C(=O)OC)[C@@H](OC(=O)C(=C)CO)C2 (stereo not given in full) | -22.2 | – | –
25 | C=C1CCC2C(C)(C)C(O)CCC2(C)C1CCC(C)CCO (stereo not given) | -1.18 | – | –
26 | CN(C)C(=O)NC1CCC(CCN2CCN(c3cccc(Cl)c3Cl)CC2)CC1 (stereo not given) | 1.18 | – | –
27 | COc1ncc2cc(C(=O)Nc3cc(C(=O)NCc4cccc(Cl)c4)ccc3Cl)c(=O)[nH]c2n1 | – | – | inactive
28 | C[C@@H]1O[C@@H](O[C@@H]2[C@@H](O)[C@H](O[C@H]3CC[C@@]4(C)C(CC[C@]5(C)C4CC=C4[C@@H]6CC(C)(C)CC[C@]6(C(=O)O[C@@H]6O[C@H](CO)[C@@H](O)[C@H](O)[C@H]6O)CC[C@]45C)C3(C)C)O[C@H](C(=O)O)[C@H]2O)[C@H](O)[C@H](O)[C@H]1O (stereo not given in full) | – | – | inactive
29 | COc1ccc(-c2nc(-c3ccc(-c4cccc(Cl)c4)o3)[nH]c2-c2ccc(OC)cc2)cc1 | – | – | inactive
30 | O=C1Nc2ccccc2C(O)(c2ccccc2)C1O (stereo not given) | 0.0908 | – | –
31 | OCC(CO[C@@H]1O[C@H](CO)[C@@H](O)[C@H](O)[C@H]1O)c1ccc2c(c1)OCO2 (stereo not given in full) | 0.071 | – | –
32 | O=C(O)c1c(O)c(-c2ccccc2)nc2ccccc12 | – | – | inactive
33 | O=C(O)CC1CCC(c2ccc(-c3ccc4nc(C(=O)NCc5ccc(OC(F)(F)F)cc5)cn4c3)cc2)CC1 (stereo not given) | 4.28 | – | –
34 | CC1OC(OCC2OC(OC3CCC4(C)C(CCC5(C)C4CC=C4C6CC(C)(C)CCC6(C(=O)OC6OC(CO)C(O)C(O)C6O)CCC45C)C3(C)CO)C(O)C(O)C2O)C(O)C(O)C1O (stereo not given) | -3.44 | – | –
35 | CC1CC(O)/C=C/C(O)C(O)CC(=O)Cc2c(Cl)c(O)cc(O)c2C(=O)O1 (stereo not given) | 2.61 | – | –
36 | C[C@@H]1O[C@@H](OC[C@H]2O[C@@H](Oc3cc(O)cc4c3C(=O)C(O)(Cc3ccc(O)cc3)O4)[C@H](O)[C@@H](O)[C@@H]2O)[C@H](O)[C@H](O)[C@H]1O (stereo not given in full) | 3.09 | – | –
37 | CC(NC(=O)CCc1nc2ccccc2c(=O)[nH]1)c1ccccc1 (stereo not given) | -18.4 | – | –
38 | C[C@@]12CC[C@@H]3[C@@](CC[C@H]4[C@@]3(C)CCC[C@@]4(C)C(=O)O)(CC1=O)C2 | -4.96 | – | –
39 | CC1C(OC(=O)c2ccccc2)C(O)C2C(C(=O)O)=COC(OC3OC(CO)C(O)C(O)C3O)C12 (stereo not given) | 3.33 | – | –
40 | COC(=O)C12CCC(C)C(C)C1C1=CCC3C4(C)CCC(OC(C)=O)C(C)(C)C4CCC3(C)C1(C)CC2 (stereo not given) | -3.42 | – | –
